Most compounds without a hit are left out; they make up all but 0.2% or so of the library.
PDI inh = blocks human protein disulfide isomerase activity; PDI insulin aggregation turbidity, A650, 90 min; 350,000 tested, 0.052% active; inhibition, % at 10 µM; P07237; AID 588391;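 active means mean inhibition across replicates of 30% or more, whatever share of single replicates reach that level; inconclusive means mean inhibition below 30% while every single replicate reaches 30%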
Target sequence (P07237 whole entry, looked up): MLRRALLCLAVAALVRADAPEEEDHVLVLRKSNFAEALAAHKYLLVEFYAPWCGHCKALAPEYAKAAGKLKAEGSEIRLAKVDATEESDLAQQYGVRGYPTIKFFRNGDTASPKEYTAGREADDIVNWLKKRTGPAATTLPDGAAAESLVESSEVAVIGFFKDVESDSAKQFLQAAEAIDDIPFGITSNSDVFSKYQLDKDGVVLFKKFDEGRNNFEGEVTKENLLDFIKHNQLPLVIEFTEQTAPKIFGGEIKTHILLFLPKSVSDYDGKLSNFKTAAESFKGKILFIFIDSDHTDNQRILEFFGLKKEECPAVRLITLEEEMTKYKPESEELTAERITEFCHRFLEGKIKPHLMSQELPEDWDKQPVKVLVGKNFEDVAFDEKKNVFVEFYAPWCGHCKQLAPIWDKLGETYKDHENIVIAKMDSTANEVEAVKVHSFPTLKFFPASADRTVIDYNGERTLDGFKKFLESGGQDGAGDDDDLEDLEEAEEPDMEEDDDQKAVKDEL
CaV13 FRET inh = Primary screen for inhibitors of IQ motif and Ca2+-dependent inactivation inhibitor domain binding in CACNA1D, Förster resonance energy transfer in living cells, …; HEK cells, CFP/YFP FRET ICDI-IQ, plate reader, 10 min; percent FRET-ratio fall versus neutral wells; inhibition, % at 12.3 µM; 340,000 tested, 0.098% active;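 active means mean replicate inhibition of at least 30% and at least 1% of replicates passing that level; inconclusive means only one of the two criteria is met; inactive means neither criterion is met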
PvdQ acylase = blocks Pseudomonas aeruginosa PvdQ acylase activity; purified PvdQ acylase, fluorescence plate reader; inhibition, % at 10 µM; 340,000 tested, 0.063% active; in the data active means inhibition above about 30%, passing the limit was not always enough; inconclusive means no clear call, values can overlap the other calls
ERp5 inh = ERp5 (human) disulfide isomerase inhibition. 350,000 tested, 0.05% active. ERp5 insulin aggregation, absorbance 650 nm, 90 min. inhibition, % at 9.99 µM;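 active means mean replicate inhibition above about 25%, with every replicate also reaching it, limit read from the data, passing the limit was not always enough; inconclusive means only one of those two criteria met; inactive means neither criterion met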
Large screens that a line does not name were inactive.

O=C1NC(Cc2ccccc2)c2nc3ccccc3c(=O)n2-c2ncccc21 (centres undefined)	none (no result: PvdQ acylase)
C[C@@H]1CCCCO[C@@H](CN(C)C(=O)c2ccccc2)[C@H](C)CN([C@H](C)CO)C(=O)c2cc(NC(=O)Nc3cccc4ccccc34)ccc2O1	none (no result: PDI inh, CaV13 FRET inh, PvdQ acylase)
C[C@H]1CN([C@@H](C)CO)C(=O)Cc2cc(NS(=O)(=O)c3ccccc3)ccc2O[C@H]1CN(C)Cc1ccncc1	none (no result: PDI inh, CaV13 FRET inh, PvdQ acylase)
Cc1ccc(S(=O)(=O)c2cc3c(=O)n4ccccc4nc3n(C)c2=N)cc1	CaV13 FRET inh 80 (no result: ERp5 inh)
COC(=O)C1=CN(Cc2ccc(OC)c(OC)c2)C=C(C(=O)OC)C1c1cccc(F)c1	CaV13 FRET inh 79
CC(C)NC(=O)N1CC2(C1)[C@@H](c1ccccc1)[C@H](CO)N2C(=O)C1CCC1	none (no result: PDI inh, CaV13 FRET inh, PvdQ acylase)
CC1O[C@@H](OCC2O[C@@H](Oc3cc(O)c4c(c3)OC(c3ccc(O)cc3)CC4=O)[C@H](O)[C@@H](O)[C@@H]2O)[C@H](O)[C@H](O)[C@H]1O (some centres undefined)	none (no result: PDI inh, CaV13 FRET inh)
O=C(/C=C/c1ccccc1)C1=C(O)C(=O)N(CCO)C1c1ccc2c(c1)OCO2 (centres undefined)	CaV13 FRET inh 34
CCOC(=O)c1c(NC(=O)CSc2ncccn2)sc2c1CCN(Cc1ccccc1)C2	CaV13 FRET inh 36
CCn1c(=N)c(S(=O)(=O)c2ccccc2)cc2c(=O)n3ccccc3nc21	CaV13 FRET inh 33
O=C(C[C@H]1C=C[C@@H](NC(=O)C2CCOCC2)[C@H](CO)O1)NCC1CC1	none (no result: PDI inh, CaV13 FRET inh, PvdQ acylase)
CCCn1c(=N)c(S(=O)(=O)c2ccccc2)cc2c(=O)n3ccccc3nc21	CaV13 FRET inh 129
Cc1ccc(S(=O)(=O)N(CC(=O)N2CCC(C)CC2)c2ccccc2)cc1	PvdQ acylase 37
COc1ccc(C[C@H]2CN3C(=NC[C@@H]3Cc3ccc(O)cc3)N2C[C@H](C)NC(=O)CCC2CCCCC2)cc1	none
Cc1ccc2nc3n(c(=O)c2c1)-c1ncccc1C(=O)NC3Cc1ccccc1 (centres undefined)	none (no result: PvdQ acylase)
O=C(C=Cc1ccc2c(c1)OCO2)c1ccccc1	none
CN(C)C(=O)c1cccc(-c2ccc3n(c2=O)C[C@H]2[C@H](CO)[C@@H](C(=O)NCC(F)(F)F)[C@@H]3N2C)c1	none (no result: PDI inh, CaV13 FRET inh, PvdQ acylase)
CC1OC(Oc2c(-c3cc(O)c(O)c(O)c3)oc3cc(O)cc(O)c3c2=O)C(O)C(O)C1O (centres undefined)	none (no result: PDI inh, CaV13 FRET inh)
C[C@@H]1CN([C@@H](C)CO)C(=O)Cc2cc(NC(=O)CCCN(C)C)ccc2O[C@H]1CN(C)C	none (no result: PDI inh, CaV13 FRET inh, PvdQ acylase)
Cc1ccc(NC(=O)c2cccc(S(C)(=O)=O)c2)cc1	ERp5 inh 26
Cc1ccc2nc3c(cc(S(=O)(=O)c4ccccc4)c(=N)n3Cc3ccco3)c(=O)n2c1	CaV13 FRET inh active
C[C@H](CO)N1C[C@H](C)[C@H](CN(C)Cc2ccc(C(=O)O)cc2)OCCCC[C@H](C)Oc2ccc(NC(=O)c3ccccc3)cc2C1=O	none (no result: PDI inh, CaV13 FRET inh, PvdQ acylase)
CCn1c(SCC(=O)Nc2cccc(NC(C)=O)c2)nnc1-c1ccco1	none
O=C(NC1CCS(=O)(=O)C1)c1cccc(S(=O)(=O)N2CCCCC2)c1 (centres undefined)	none (no result: ERp5 inh)
CS(=O)(=O)c1ccc(C(=O)OCC(=O)N2CCN(CCC3CCCCC3)CC2)cc1[N+](=O)[O-]	PDI inh 91 (no result: PvdQ acylase)
O=C(C[C@H]1C=C[C@H](NC(=O)NC2CCCC2)[C@@H](CO)O1)NCc1ccc(F)cc1	none (no result: PDI inh, CaV13 FRET inh, PvdQ acylase)
CCCCn1c(SCC(=O)Nc2ccc(C)c(S(=O)(=O)N3CCOCC3)c2)nnc1C(CC)N(C)C (centres undefined)	PDI inh 32
CN1CCc2c(sc(NC(=O)Cc3ccccc3)c2C#N)C1	CaV13 FRET inh 120 (no result: PDI inh)
OC(CN1CCOCC1)Cn1c(-c2cccc(Cl)c2)nc2ccccc21 (centres undefined)	PvdQ acylase 32 (no result: ERp5 inh)
COCC(=O)N(C)C[C@H]1Oc2cc(-c3ccc(C)cc3)ccc2S(=O)(=O)N([C@@H](C)CO)C[C@H]1C	none (no result: PDI inh, CaV13 FRET inh, PvdQ acylase)
N#Cc1cn(Cc2ccccc2)c2ccccc12	PvdQ acylase 35 (no result: ERp5 inh)
NC(=O)c1c(NC(=O)Cc2ccccc2)sc2c1CCN(Cc1ccccc1)C2	CaV13 FRET inh 40 (no result: PDI inh)
Nc1ccc2nc(-c3ccccc3)cnc2c1	CaV13 FRET inh active
COc1ccc(C[C@@H]2CN3C(=NC[C@@H]3Cc3ccc(O)cc3)N2C[C@H](C)NC(=O)CCC2CCCCC2)cc1	PDI inh 40 (no result: CaV13 FRET inh, ERp5 inh)
Cc1ccc(S(=O)(=O)N(C)C[C@H]2Oc3c(NC(=O)Nc4cccc5ccccc45)cccc3C(=O)N([C@H](C)CO)C[C@@H]2C)cc1	none (no result: PDI inh, CaV13 FRET inh, PvdQ acylase)
CCCN(C)C[C@H]1Oc2cc(-c3cccnc3)ccc2S(=O)(=O)N([C@@H](C)CO)C[C@H]1C	none (no result: PDI inh, CaV13 FRET inh, PvdQ acylase)
O=C(NC1CCS(=O)(=O)C1)c1cccc(Br)c1 (centres undefined)	PvdQ acylase 41
O=C(Nc1ccncc1)C1CC(=O)N(c2ccccc2)C1 (centres undefined)	ERp5 inh 28
C[C@]12CC[C@H]3C(=CCc4cc(O)ccc43)[C@@H]1CCC2=O	PDI inh 33
O=C(OCc1nc2ccccc2s1)c1ccco1	PvdQ acylase 46
Cc1ccc(S(=O)(=O)N[C@@H]2CC[C@H](CCn3cc(C(C)C)nn3)O[C@H]2CO)cc1	none (no result: PDI inh, CaV13 FRET inh, PvdQ acylase)
CC(C)=CCc1c(O)cc(O)c2c(=O)c(O[C@@H]3O[C@@H](C)[C@H](O)[C@@H](O)[C@H]3O)c(-c3ccc(O)cc3)oc12	none (no result: PDI inh, CaV13 FRET inh, ERp5 inh)
COC(=O)c1ccc(/C=C(\C#N)c2ccccn2)cc1	PvdQ acylase 71
CCC(=O)Nc1ccc2c(c1)OC[C@@H](C)N(CCc1ccccc1)C[C@@H](C)[C@@H](OC)CN(C)C2=O	none (no result: PDI inh, CaV13 FRET inh, PvdQ acylase)
Cc1cc(Br)cc(Br)c1OCC(=O)NNC(=O)CCC(=O)NCc1ccccc1	ERp5 inh 27 (no result: CaV13 FRET inh)
N#Cc1c2ccc(OCC(N)=O)cc2n2ccccc12	CaV13 FRET inh 77
Cc1noc(C)c1NC(=O)Nc1ccc2c(c1)CC(=O)N([C@@H](C)CO)C[C@@H](C)[C@H](CN(C)S(C)(=O)=O)O2	none (no result: PDI inh, CaV13 FRET inh, PvdQ acylase)
Cc1cc(C)c2c(=O)n3c(nc2c1)C(Cc1ccc(O)cc1)NC(=O)c1cccnc1-3 (centres undefined)	PDI inh 44 (no result: PvdQ acylase)
Cc1ccccc1Nc1cc2ccccc2c(=O)[nH]1	none (no result: CaV13 FRET inh, ERp5 inh)
COc1ccc(S(=O)(=O)Nc2ccc3c(c2)C(=O)N([C@@H](C)CO)C[C@H](C)[C@H](CN(C)Cc2ccc(Oc4ccccc4)cc2)O3)cc1	none (no result: PDI inh, CaV13 FRET inh, PvdQ acylase)
CC(C)NC(=O)Nc1cccc2c1O[C@H](CN(C)C(=O)Nc1cccc3ccccc13)[C@@H](C)CN([C@@H](C)CO)C2=O	none (no result: PDI inh, CaV13 FRET inh, PvdQ acylase)
O=CC1=C(c2ccccc2)Oc2ccccc2O1	PvdQ acylase 82
C[C@@H]1O[C@@H](OC[C@@H]2O[C@H](Oc3c(-c4ccc(O)cc4)oc4cc(O)cc(O)c4c3=O)[C@@H](O)[C@H](O)[C@H]2O)[C@H](O)[C@H](O)[C@H]1O	PDI inh 65
CCC(=O)N1[C@@H](CO)[C@@H]2c3ccccc3N(C(=O)NC(C)C)C[C@@H]21	none (no result: PDI inh, CaV13 FRET inh, PvdQ acylase)
Cc1nc(CCNC(=O)Cc2ccc(Cl)cc2)cs1	CaV13 FRET inh 39 (no result: PDI inh)
CCn1c(=N)c(S(=O)(=O)c2ccc(C)cc2)cc2c(=O)n3ccccc3nc21	none (no result: PDI inh, PvdQ acylase)
